# Measured values: PubChem BioAssay (NCI)
# Where “and” joins values, the source holds several entries; their conditions need not be identical. Identical values can stand only once. The panel holds about 83,000 compounds, 20% with a hit somewhere; the sample as a whole holds those more often.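 Growth was measured after 48 h exposure to one concentration of compound in 96-well plates. Values under 10 count as active.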 A number with no mark means an inactive call. Calls of active or inactive are those of the source.
# Tested on: MDA-MB-468 breast
# Assay: NCI-60 one-dose screen, 48 h (100 = growth as untreated, 0 = no growth, -100 = all killed)
# Conditions: 10 µM unless noted
row,SMILES,growth
1,Cc1cc(N)ccc1-c1ccc(N)cc1C,97.5%
2,COc1c(O)c2c3c(c1OC)-c1ccccc1CC3N(S(=O)(=O)c1ccc(C)cc1)CC2 (stereo unspecified),37.1%
3,CCCCNC(=O)c1cc([N+](=O)[O-])cc(C2CCCCC2)c1O,-1.64% (active)
4,O=C(N/N=C/[C@H](O)[C@H](O)[C@H](O)CO)c1ccc(NC(=O)c2cccnc2)cc1,113%
5,CN1C(=O)N(c2ccccc2)C2N=C(N/N=C/c3ccccc3)SC21 (stereo unspecified),-11.5% (active)
6,O=C(/C=C1\C(=O)N(Cc2ccc([N+](=O)[O-])cc2)c2ccccc21)c1ccc(OCCN2CCCC2)cc1,59.4%
7,Cc1ccc(C(=O)NN2C(=O)CSC2c2cccc([N+](=O)[O-])c2)cn1 (stereo unspecified),105%
8,CC1=CC2OC34COC3CC(OC(=O)C(F)(F)F)C4(C)C2(C)CC1 (stereo unspecified),87.5%
9,COc1ccc2c(c1)c(/C(O)=C1\COC(=O)C1=O)cn2Cc1ccc(F)cc1,100%
10,O=C1c2cccc3c(-c4ccc5c(c4)ncn5C4CCCCC4)ccc(c23)C(=O)N1CCO,78.9%
11,O=C1/C(=C(/c2ccccc2)N2CCOCC2)Cc2ccccc21,-19% (active)
12,Cc1cc(C(=O)O)c(C)cc1C(=O)O,96.6%
13,O=C(/C=C/c1ccccc1)c1ccccc1,74.8%
14,C/C(=N\O)c1ccccn1,97.6%
15,CC[C@H](C)C(=O)O[C@H]1C[C@@H](C)C=C2C=C[C@H](C)[C@H](CC[C@@H]3C[C@@H](O)CC(=O)O3)[C@H]21,103%
16,COC(=O)/C=C1/SC(=Nc2ccc([N+](=O)[O-])cc2)N(CCc2c[nH]c3ccccc23)C1=O,86%
17,Cc1cccc2c3c(sc12)C(c1ccc(F)cc1)C(C#N)=C(/N=C/c1ccc(Cl)cc1)O3 (stereo unspecified),36.2%
18,O=C1/C(=C/c2ccc(F)cc2)COc2ccc(O)cc21,86.4%
19,Cc1ccc(Cl)cc1NC(=O)N(C)CCO,132%
20,Nc1c(CNCc2nnn(Cc3ccccc3)c2N)nnn1Cc1ccccc1,100%
21,C[C@H]1[C@H](C)CC[C@]2(C(=O)O)CC[C@]3(C)C(=CC[C@@H]4[C@@]5(C)C/C(=C/c6ccco6)C(=O)C(C)(C)[C@@H]5CC[C@]43C)[C@H]12,-38% [100 µM] (active)
22,COc1ccc(C2(O)CCCCC2)cc1,95.2%

row,SMILES,growth
1,CC1=C2CC/C(C)=C/CC[C@]3(C)O[C@H]3CC/C(C)=C/[C@H]2OC1,98.6%
2,O=C1Nc2cc(-c3ccc(O)cc3)ccc2/C1=C/c1ccc[nH]1,-29.2% (active)
3,CC(=O)Nc1nonc1-c1nc2ccccc2n1Cc1ccc(C(C)(C)C)cc1,86.8%
4,O=C1Nc2cc(-c3cccc([N+](=O)[O-])c3)ccc2/C1=C/c1ccc[nH]1,-7.17% (active)
5,Cc1c(NCC(=O)Nc2nc3ccccc3[nH]2)c(=O)n(-c2ccccc2)n1C,106%
6,c1cnc2[nH]cc(-c3nc(-c4ccsc4)cs3)c2c1,74.6%
7,CSc1nc(=S)c2nc(SC)n(-c3ccccc3)c2[nH]1,91.1%
8,CC(C)(C)c1cc(Br)cc(C(C)(C)C)c1O,110%
9,O=C(c1nc2ccccc2[nH]1)C1[C@@H](c2cccc(O)c2)C2CC3CCCCC3N2[C@@]12C(=O)Nc1cc(Cl)ccc12 (stereo partly specified),32.5%
10,N=C(N)c1ccc(-c2ccc(-c3ccc(Cl)c(Cl)c3)o2)cc1,-70.3% (active)
11,CS(=O)(=O)CCNCc1ccc(-c2ccc3ncnc(Nc4ccc(OCc5cccc(F)c5)c(Cl)c4)c3c2)o1,-56.5% (active)
12,O=C(N/N=C/c1cccc2ccccc12)C1CC1,120% and 106%
13,CCOC(=O)c1ccc2c(c1)nc(-c1ccc(OCc3ccccc3)c(OC)c1)n2-c1cc(C(C)(C)C)[nH]n1,77%
14,COc1ccc2nc(-c3ccc(-c4noc(-c5ccc(Cl)cc5)n4)cc3)[nH]c2c1,37.5%
15,C#CC(F)(F)[C@]1(O)CC[C@H]2[C@@H]3CCC4=CC(=O)CCC4=C3[C@@H](c3ccc(C4CC4)cc3)C[C@@]21C,33.8%
16,CN(C)CC(=O)Nc1ccc(Cn2nnc3c2C(=O)c2nnn(Cc4ccc(NC(=O)CN(C)C)cc4)c2C3=O)cc1,-79% (active)
17,Cn1cc(-c2noc(-c3cn(C)c4ncc(Br)cc34)n2)c2cc(Cl)ccc21,82.3%
18,COc1cnc2c(c1)C(=O)c1c-2n(CCCN2CCN(C)CC2)c(=O)c2cc([N+](=O)[O-])ccc12,-57.9% (active)
19,Cc1ccc(C2(C)NC(=O)N(CC(=O)Nc3cccc(C)c3)C2=O)cc1 (stereo unspecified),89%
20,Cc1occc1-c1nc2s/c(=C\c3cn(-c4ccccc4)nc3-c3ccccc3)c(=O)n2n1,89.8%
21,Cc1onc2c(-c3ccccc3)n[nH]c(=O)c12,98.3%
22,CCSc1ccc([C@@H]2[C@@H](O)C(=O)N2c2cc(OC)c(OC)c(OC)c2)cc1,40.2%

row,SMILES,growth
1,COc1ccc(/C(N)=N/C(N)=N/c2nc3ccccc3s2)cc1,24.3%
2,C#CCN(C)CCCOc1ccc(NCc2ccc(/C=C/C(=O)NO)cc2)cc1Cl,-47.6% (active)
3,COc1cc(Cc2cc(-c3ccccc3)nn(Cc3ccccc3)c2=O)cc(OC)c1OC,28.4%
4,Cc1nc2ccccc2n1CC1C(=O)NC(=O)NC1=O,107%
5,CCN1C(=O)N(CC)C2C1NN=c1s/c(=C\c3cccc([N+](=O)[O-])c3)c(=O)n12 (stereo unspecified),3.95% (active)
6,Cc1ccccc1CCO,97.5%
7,Cc1ccccc1Nc1nc2nonc2nc1Nc1cccc(C)c1C,12.3%
8,CN1CCN(c2ccc(NC(=O)Nc3ccc4c(ccn4-c4cccc(C(N)=O)n4)c3)cc2C(F)(F)F)CC1,42.8%
9,CCCCCCCCCCCCCCCCCC1=NCCN1CS(=O)(=O)O,99.2%
10,COC(=O)C(Cc1ccccc1)NC(=O)c1ccc(NC(=O)c2[nH]c(C)c(Cl)c2Cl)c(OC(C)C)c1 (stereo unspecified),96.8%
11,O=C1/C(=N\c2cc(=O)[nH]n2S(=O)(=O)c2ccccc2)Nc2ccccc21,106%
12,O=C1Cc2cc(O)ccc2O1,103%
13,Cn1cc(-c2cc3ncnc(Nc4ccc(CC(=O)Nc5nc(C(C)(C)C)cs5)cc4)c3s2)cn1,31.2%
14,COC(=O)c1c2c(c(C)[n+]([O-])c1C)C(=O)C=CC2=O,-33% (active)
15,CCOC(=O)CNC(=O)Sc1ccc(C(C)(C)C)cc1,111%
16,Cc1nn(-c2ccccc2)c2nc3nc4c(c(N)c3c(-c3ccc(Cl)cc3)c12)CCC4,99.3%
17,NS(=O)(=O)c1ccc(CCN2C(=O)C=CC2=O)cc1,103%
18,Cc1noc(C)c1CSc1nc2ccccc2n1-c1ccccc1,108%
19,O=C(CN1CCN(c2cc3c(cc2F)c(=O)c(C(=O)O)cn3C2CC2)CC1)Nc1ccc(C(=O)/C=C/c2ccc(Cl)cc2)cc1,95.1%
20,CC[N+]1(CC)CC[N+]2(CCCC(C)CC2)CC1 (stereo unspecified),108%
21,COc1ccc(/C=C/C(=O)c2ccc(NC(=O)CSc3nc4c([nH]3)c(=O)n(C)c(=O)n4C)cc2)cc1OC,51.8%
22,Cc1ccc(-c2nc(/C=C3/C(=O)Nc4ccccc43)c3ccccn23)cc1,69.6%

row,SMILES,growth
1,N#Cc1ccc(S(=O)(=O)Nc2ccc(-c3cnc(N)[nH]3)cc2)cc1,97.7%
2,N#Cc1cnc2cc(OC[C@H](O)CO)c(NC(=O)CC3CSSC3)cc2c1Nc1ccc(OCc2cccc(F)c2)c(Cl)c1,-78.3% (active)
3,COc1ccc2[nH]cc(/C=N/Nc3nc4ccccc4s3)c2c1,40.6%
4,COc1cc(-c2ccc(NC(=O)CC(C)=O)c(OC)c2)ccc1NC(=O)CC(C)=O,109%
5,COc1cc(/C=C/C(=O)c2c(C)oc3nc[nH]c(=O)c23)cc(OC)c1OC,64.3%
6,Cc1c(-c2noc(-c3ccc([N+](=O)[O-])cc3)n2)no[n+]1[O-],104%
7,COc1cc(-c2nccc3cc4c(cc23)OCO4)cc(OC)c1OC,-6.2% (active) and 5.32% (active)
8,COc1ccc(-c2cc(/C=C3\C(=O)Nc4cc(Cl)ccc43)[nH]n2)cc1,11.3%
9,O=C(CSc1nnc2sc(Nc3cccc(Cl)c3)nn12)c1ccc(F)cc1,89.5%
10,Clc1cc(Cl)cc(Nc2ccc3cc(OCCCN4CCOCC4)ccc3n2)c1,40.9%
11,O=C(Nc1ccc(F)cc1)c1cc2ccccc2cc1O,60.8%
12,N#CC1=C(N)Oc2cc(N)ccc2C1c1cccnc1 (stereo unspecified),97.9%
13,COc1ccc(-c2cc(-c3cccnc3)nc(S(=O)(=O)CC(=O)Nc3ccc(C)cc3)c2C#N)cc1OC,96%
14,N#C/C(=N\Nc1ccc(Cl)cc1)C(=O)C1CC1,27.1%
15,Cc1ccc(-c2cnc3sc(C(=O)NCCc4ccccc4)c(C)n23)cc1,93.1%
16,OC(c1cc(-c2ccc(Cl)cc2)nc2c(Cl)cccc12)C1CCCCN1 (stereo unspecified),-86.7% (active)
17,COc1ccc(/C=C/C(=O)c2cc3c(N)c(C(=O)Nc4cccc(Cl)c4C)sc3nc2C)cc1,17.1%
18,Cc1noc(C)c1C(=O)OCc1coc2ccccc2c1=O,24.5%
19,CCOc1ccc(Br)cc1/C=N\N=C\c1cc(Br)ccc1OCC,128%
20,CC[C@@]1(C(N)=O)CC2C=CC1C2 (stereo partly specified),103%
